Assay results from the supplement of paper PMC10849652.
Of roughly 8,800 targets only a part is listed; those with a hit were picked by preference. About 0.5% of all pairs of compound and target were hits.

Legend:
Test in all cases: log2 fold change, soluble protein after heating vs DMSO (PISA); higher = thermal stabilisation; K562 lysate, 10 uM; active = over 0.2 and 3.5 SD of the protein, either way, in both replicates (recomputed)
[1] = compound: NCC(=O)Nc1ccc(-n2nc(C(F)(F)F)cc2-c2ccc3c(ccc4ccccc43)c2)cc1
Procedure, shortened: (§1)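 Log-two fold change in thermal stability relative to solvent controls is reported from duplicates. For each sample, crude K562 extract from dounce-homogenised pellets in PBS pH 7.4 with 1 mM MgCl2, at 1 mg/mL protein, was treated with 10 μM compound for 30 min. Aliquots heated for 3 min across 48°C-58°C were pooled, brought to 0.5% NP-40 at 4°C and cleared at 21,000xg for 90 min. The supernatant was quantified by TMTpro 16plex LC-MS/MS with channel sums equalised.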

[2] = compound: O=C1NC(=O)C(c2cnc3ccccn23)=C1c1cn2c3c(cc(F)cc13)CN(C(=O)N1CCCCC1)CC2
Procedure, shortened: as §1

entospletinib = compound: c1cn2cc(-c3ccc4cn[nH]c4c3)nc(Nc3ccc(N4CCOCC4)cc3)c2n1 [entospletinib]
Procedure, shortened: as §1

Measured: log2 fold change

ZDHHC17 (UniProt Q8IUH5)
UniProt Q8IUH5, sequence (Q8IUH5 whole entry, looked up): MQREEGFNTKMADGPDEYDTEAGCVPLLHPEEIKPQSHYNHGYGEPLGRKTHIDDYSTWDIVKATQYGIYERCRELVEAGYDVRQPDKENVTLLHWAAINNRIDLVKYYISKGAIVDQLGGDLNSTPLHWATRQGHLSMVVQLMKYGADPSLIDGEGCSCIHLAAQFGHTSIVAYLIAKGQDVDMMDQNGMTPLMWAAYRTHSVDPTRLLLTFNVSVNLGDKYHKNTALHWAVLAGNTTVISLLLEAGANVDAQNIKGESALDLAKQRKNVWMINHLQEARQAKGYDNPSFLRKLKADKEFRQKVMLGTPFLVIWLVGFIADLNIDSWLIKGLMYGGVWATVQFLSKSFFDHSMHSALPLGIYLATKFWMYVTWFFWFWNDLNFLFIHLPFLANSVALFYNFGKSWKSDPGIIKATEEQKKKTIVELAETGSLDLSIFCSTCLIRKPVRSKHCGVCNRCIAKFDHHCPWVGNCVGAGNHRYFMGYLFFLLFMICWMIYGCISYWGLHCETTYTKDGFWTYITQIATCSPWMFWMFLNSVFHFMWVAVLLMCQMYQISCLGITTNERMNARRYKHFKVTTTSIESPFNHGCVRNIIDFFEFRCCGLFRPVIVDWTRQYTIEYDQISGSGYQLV
inactive: [1] 0.065 | [2] -0.067 | entospletinib 0.009
